We go through eight compounds from PubChem BioAssay (NCI).

Each structure is given as a SMILES string. Where “and” joins values, the source holds several entries; their conditions need not be identical. Equal entries are not always repeated. About 79,000 compounds went through this panel and 15% of them were active in at least one assay; those are over-represented in the sample as a whole. The source holds several records for some structures; these can differ, active in one and inactive in another. Calls of active or inactive are those of the source. Rule as the data show it: active = growth inhibition above about 70%; inactive = the rest.

A short description of assay [1]: NCI Yeast Anticancer Drug Screen. Data for the rad50 strain (AID 155).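 Also: 0% = growth of vehicle-only cultures of the same strain.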 As to conditions: S. cerevisiae rad50 strain growth inhibition, stronger effect = higher value. The method in brief:
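Genetically altered yeast (DNA repair pathway); compound treatment; growth inhibition vs vehicle ctrl.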

Assay [2] is described as follows: NCI Yeast Anticancer Drug Screen. Data for the mec2-1 strain (AID 157). Particulars: S. cerevisiae mec2-1 strain, stronger effect = higher value. The method in brief: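 Readout is yeast growth inhibition, normalised to vehicle-treated controls, in the mec2-1 strain exposed to compound.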
Assay [3] in a line: NCI Yeast Anticancer Drug Screen. Data for the sgs1 mgt1 strain (AID 161).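 Also: 0% = growth of cultures given vehicle only.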 As to conditions: S. cerevisiae sgs1 mgt1 strain, stronger effect = higher value. The gist of the method:
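Yeast cells carrying a defined DNA-repair defect were exposed to test compounds. Growth inhibition was measured relative to vehicle-treated controls.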

A short description of assay [4]: NCI Yeast Anticancer Drug Screen. Data for the cln2 rad14 strain (AID 165).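 Also: 0% = growth equal to vehicle treated cultures.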 Particulars: S. cerevisiae cln2 rad14 strain, stronger effect = higher value. The method in brief:
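Relative to vehicle controls, growth inhibition of compound-treated cln2 rad14 yeast was recorded.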

A short description of assay [5]: NCI Yeast Anticancer Drug Screen. Data for the bub3 strain (AID 167). As to conditions: S. cerevisiae bub3 mutant strain, stronger effect = higher value. The method in brief:
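Yeast carrying a defined mutation is treated with each compound, and growth is compared with that of vehicle-exposed cells to give inhibition.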

Assay [6] can be described thus: NCI Yeast Anticancer Drug Screen. Data for the mlh1 rad18 strain (AID 175). As to conditions: S. cerevisiae mlh1 rad18 strain growth inhibition, stronger effect = higher value. The gist of the method: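 Test agents were incubated with a yeast strain of defined genotype (DNA damage repair defect). Inhibition of growth was derived by comparison with vehicle-exposed cultures.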

Setting [7] is: at 5.0 µM (retest, dose inferred, filed as 0.5).
Setting [8] is: at 50.0 µM (retest, dose inferred, filed as 5.0).

Regarding `O=C(CON1C(=O)c2ccccc2C1=O)c1ccccc1`, the growth inhibition in assay [1] (setting [7]) was -3% (inactive); in assay [1] (setting [8]) it was 19% (inactive); in assay [1] (at 50.0 µM), 91.2% (active); in assay [2] (setting [7]) it was 8% (inactive); in assay [2] (setting [8]), 29% (inactive); in assay [2] (at 50.0 µM), 52% (inactive). For the same compound, the growth inhibition in assay [3] (setting [7]) was 6% (inactive); in assay [3] (setting [8]), 21% (inactive); in assay [3] (at 50.0 µM) it was 55.1% (inactive); in assay [4] (setting [7]) it was -5% (inactive); in assay [4] (setting [8]) it was -8% (inactive); in assay [4] (at 50.0 µM), -3.15% (inactive). The growth inhibition is -7% (inactive) in assay [5] (setting [7]); 32% (inactive) in assay [5] (setting [8]); 80.5% (active) in assay [5] (at 50.0 µM); -16% (inactive) in assay [6] (setting [7]); 18% (inactive) in assay [6] (setting [8]); 76.2% (active) in assay [6] (at 50.0 µM).

In the case of `O=C(c1ccc(Cl)cc1)C(O)c1ccc(Cl)cc1` (centres undefined), the growth inhibition in assay [1] (setting [7]) was -2% (inactive) and 10% (inactive); in assay [1] (setting [8]) it was 27% (inactive) and 74% (active); in assay [1] (at 50.0 µM), 34.2% (inactive); in assay [2] (setting [7]) it was -9% (inactive) and -3% (inactive); in assay [2] (setting [8]) it was 14% (inactive) and 35% (inactive); in assay [2] (at 50.0 µM) it was 12.4% (inactive). Also, the growth inhibition in assay [3] (setting [7]) is -2% (inactive) and 4% (inactive); in assay [3] (setting [8]), 79% (active) and 82% (active); in assay [3] (at 50.0 µM) it was 55.1% (inactive); in assay [4] (setting [7]), -8% (inactive) and 7% (inactive); in assay [4] (setting [8]) it was 67% (inactive) and 28% (inactive); in assay [4] (at 50.0 µM), 36% (inactive). For the same compound, the growth inhibition was -10% (inactive) and -1% (inactive) in assay [5] (setting [7]); 20% (inactive) and 45% (inactive) in assay [5] (setting [8]); 65.8% (inactive) in assay [5] (at 50.0 µM); -6% (inactive) and -12% (inactive) in assay [6] (setting [7]); 53% (inactive) and 49% (inactive) in assay [6] (setting [8]); 62.3% (inactive) in assay [6] (at 50.0 µM).

In the case of `CCSSc1ccccc1C(=O)NC(CC)CO` (centres undefined), the growth inhibition is 1% (inactive) in assay [1] (setting [7]); 59% (inactive) in assay [1] (setting [8]); 73.5% (active) in assay [1] (at 50.0 µM); 15% (inactive) in assay [2] (setting [7]); 69% (inactive) in assay [2] (setting [8]); 20.8% (inactive) in assay [2] (at 50.0 µM). Besides, the growth inhibition was 20% (inactive) in assay [3] (setting [7]); 71% (active) in assay [3] (setting [8]); 94.3% (active) in assay [3] (at 50.0 µM); 0% (inactive) in assay [4] (setting [7]); 12% (inactive) in assay [4] (setting [8]); 19.4% (inactive) in assay [4] (at 50.0 µM). The growth inhibition in assay [5] (setting [7]) was -10% (inactive); in assay [5] (setting [8]), 62% (inactive); in assay [5] (at 50.0 µM), 65.5% (inactive); in assay [6] (setting [7]), 3% (inactive); in assay [6] (setting [8]), 73% (active); in assay [6] (at 50.0 µM) it was 65.5% (inactive).

In the case of `C1=C(CN2CCCCC2)COc2ccccc21`, the growth inhibition is 9% (inactive) in assay [1] (setting [7]); 30% (inactive) in assay [1] (setting [8]); 51.4% (inactive) in assay [1] (at 50.0 µM); 1% (inactive) in assay [2] (setting [7]); 45% (inactive) in assay [2] (setting [8]); 22.9% (inactive) in assay [2] (at 50.0 µM). Also, the growth inhibition in assay [3] (setting [7]) is -7% (inactive); in assay [3] (setting [8]) it was 61% (inactive); in assay [3] (at 50.0 µM), 46.5% (inactive); in assay [4] (setting [7]) it was 0% (inactive); in assay [4] (setting [8]), 28% (inactive); in assay [4] (at 50.0 µM) it was 65% (inactive). The growth inhibition was 6% (inactive) in assay [5] (setting [7]); 44% (inactive) in assay [5] (setting [8]); 59.8% (inactive) in assay [5] (at 50.0 µM); 20% (inactive) in assay [6] (setting [7]); 54% (inactive) in assay [6] (setting [8]); 76.7% (active) in assay [6] (at 50.0 µM).

Turning to `O=C(OC(=Nc1ccccc1)N(c1ccccc1)c1ccccc1)c1ccccc1`, the growth inhibition is 5% (inactive) in assay [1] (setting [7]); 27% (inactive) in assay [1] (setting [8]); 13% (inactive) and 20.9% (inactive) in assay [1] (at 50.0 µM); 5% (inactive) in assay [2] (setting [7]); 8% (inactive) in assay [2] (setting [8]); 3.75% (inactive) and 12.8% (inactive) in assay [2] (at 50.0 µM). Further, the growth inhibition is -7% (inactive) in assay [3] (setting [7]); 40% (inactive) in assay [3] (setting [8]); 12.7% (inactive) and -15.7% (inactive) in assay [3] (at 50.0 µM); 5% (inactive) in assay [4] (setting [7]); 21% (inactive) in assay [4] (setting [8]); 17.8% (inactive) and -2.05% (inactive) in assay [4] (at 50.0 µM). Further, the growth inhibition in assay [5] (setting [7]) is 17% (inactive); in assay [5] (setting [8]), 34% (inactive); in assay [5] (at 50.0 µM), 5.4% (inactive) and -0.45% (inactive); in assay [6] (setting [7]), 9% (inactive); in assay [6] (setting [8]), 20% (inactive); in assay [6] (at 50.0 µM), 1.95% (inactive) and 12.6% (inactive).

With `CCOC(=O)/C(=C/c1ccc(OC)c(OC)c1)C(=O)c1ccccc1`, the growth inhibition was 12% (inactive) in assay [1] (setting [7]); 49% (inactive) in assay [1] (setting [8]); 74.7% (active) in assay [1] (at 50.0 µM); -19% (inactive) in assay [2] (setting [7]); 66% (inactive) in assay [2] (setting [8]); 68% (inactive) in assay [2] (at 50.0 µM). Further, the growth inhibition in assay [3] (setting [7]) was 2% (inactive); in assay [3] (setting [8]), 65% (inactive); in assay [3] (at 50.0 µM), 64.7% (inactive); in assay [4] (setting [7]), 27% (inactive); in assay [4] (setting [8]), 71% (active); in assay [4] (at 50.0 µM), 72.5% (active). Further, the growth inhibition in assay [5] (setting [7]) is 27% (inactive); in assay [5] (setting [8]), 92% (active); in assay [5] (at 50.0 µM), 78.4% (active); in assay [6] (setting [7]), -7% (inactive); in assay [6] (setting [8]) it was 80% (active); in assay [6] (at 50.0 µM) it was 56.5% (inactive).

For the compound `CC1=NC(=Cc2ccc([N+](=O)[O-])cc2)C(=O)N1n1c(-c2ccccc2)nc2ccccc2c1=O`, the growth inhibition was 3% (inactive) in assay [1] (setting [7]); 1% (inactive) in assay [1] (setting [8]); 48.9% (inactive) in assay [1] (at 50.0 µM); -13% (inactive) in assay [2] (setting [7]); 0% (inactive) in assay [2] (setting [8]); 63.8% (inactive) in assay [2] (at 50.0 µM). Further, the growth inhibition in assay [3] (setting [7]) is 5% (inactive); in assay [3] (setting [8]), 7% (inactive); in assay [3] (at 50.0 µM), 45.3% (inactive); in assay [4] (setting [7]), 13% (inactive); in assay [4] (setting [8]) it was 11% (inactive); in assay [4] (at 50.0 µM) it was 77% (active). In addition, the growth inhibition was -15% (inactive) in assay [5] (setting [7]); -2% (inactive) in assay [5] (setting [8]); 68% (inactive) in assay [5] (at 50.0 µM); 11% (inactive) in assay [6] (setting [7]); 1% (inactive) in assay [6] (setting [8]); 62.8% (inactive) in assay [6] (at 50.0 µM).

In the case of `CCN(CC)CCNc1nc(NCCN(CC)CC)c2nc(-c3ccccc3)c(-c3ccccc3)nc2n1`, the growth inhibition in assay [1] (setting [7]) is 91% (active); in assay [1] (setting [8]), 98% (active); in assay [1] (at 50.0 µM), 98.8% (active); in assay [2] (setting [7]), 84% (active); in assay [2] (setting [8]), 98% (active); in assay [2] (at 50.0 µM), 98.2% (active). The growth inhibition in assay [3] (setting [7]) is 95% (active); in assay [3] (setting [8]), 99% (active); in assay [3] (at 50.0 µM), 98.8% (active); in assay [4] (setting [7]), 76% (active); in assay [4] (setting [8]), 97% (active); in assay [4] (at 50.0 µM), 98% (active). Besides, the growth inhibition in assay [5] (setting [7]) was 92% (active); in assay [5] (setting [8]), 98% (active); in assay [5] (at 50.0 µM), 98% (active); in assay [6] (setting [7]), 92% (active); in assay [6] (setting [8]) it was 98% (active); in assay [6] (at 50.0 µM), 98.4% (active).
